# Measured values: PubChem BioAssay (NCI)
# Compounds without any hit were thinned out: in the full panel of roughly 79,000, 15% have a hit. Unmarked numbers belong to inactive results. Activity calls are given as the source filed them. Cut-off read from the data, not from the text of the source: active = growth inhibition above about 70%; inactive = the rest.
# How the values were obtained:
# [1] = NCI Yeast Anticancer Drug Screen. Data for the rad52 strain (AID 147);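 note: 0% = growth of vehicle-treated control cultures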; conditions: S. cerevisiae rad52 mutant growth inhibition, active compounds read high
# How it was run: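 Screen used a yeast mutant impaired in DNA repair. After compound exposure, growth was measured. Values reflect inhibition compared with vehicle-treated cells.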
# [2] = NCI Yeast Anticancer Drug Screen. Data for the wt1 strain (AID 149);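 note: 0% = growth of vehicle-treated wt1 cultures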; conditions: S. cerevisiae wt1 strain (SPY 50644) growth inhibition, active compounds read high
# How it was run: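 Compounds are added to wt1 yeast cultures. Growth is then measured. Inhibition is expressed relative to vehicle-treated controls.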
# [3] = NCI Yeast Anticancer Drug Screen. Data for the rad50EPP+ strain (AID 151);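 note: 0% = growth of vehicle-treated control cultures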; conditions: S. cerevisiae rad50 mutant strain, active compounds read high
# How it was run: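 Exposing the rad50EPP+ strain to each compound, growth was compared with vehicle-only cultures to give inhibition.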
# [4] = NCI Yeast Anticancer Drug Screen. Data for the mgt1 strain (AID 153); conditions: S. cerevisiae mgt1 mutant growth inhibition, active compounds read high
# How it was run: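 Genetically defined yeast (mgt1) treated with compound; inhibition of growth expressed against vehicle-treated controls.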
# [5] = NCI Yeast Anticancer Drug Screen. Data for the rad50 strain (AID 155);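 note: 0% = growth of vehicle-only cultures of the same strain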; conditions: S. cerevisiae rad50 strain growth inhibition, active compounds read high
# How it was run: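 Inhibition values express reduced yeast growth in compound-treated cultures relative to vehicle-treated controls.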
# [6] = NCI Yeast Anticancer Drug Screen. Data for the mec2-1 strain (AID 157); conditions: S. cerevisiae mec2-1 strain, active compounds read high
# How it was run: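 Readout is yeast growth inhibition, normalised to vehicle-treated controls, in the mec2-1 strain exposed to compound.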
# [7] = NCI Yeast Anticancer Drug Screen. Data for the rad14 strain (AID 159);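 note: 0% = growth of vehicle-treated control cultures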; conditions: S. cerevisiae rad14 strain growth inhibition, active compounds read high
# How it was run: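 A mutant yeast strain defective in DNA damage repair is treated with compound; inhibition of its growth is scored against untreated, vehicle-exposed cultures.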
# [8] = NCI Yeast Anticancer Drug Screen. Data for the sgs1 mgt1 strain (AID 161);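 note: 0% = growth of cultures given vehicle only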; conditions: S. cerevisiae sgs1 mgt1 strain, active compounds read high
# How it was run: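 Yeast cells carrying a defined DNA-repair defect were exposed to test compounds. Growth inhibition was measured relative to vehicle-treated controls.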
# [9] = NCI Yeast Anticancer Drug Screen. Data for the CLN2oe strain (AID 163);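 note: 0% = growth of vehicle-only control cultures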; conditions: S. cerevisiae CLN2oe strain, active compounds read high
# How it was run: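 Values reflect how much compound exposure reduced yeast growth, referenced to vehicle-exposed cells. Assay organism is a strain with a defined genetic change affecting cell-cycle control.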
# [10] = NCI Yeast Anticancer Drug Screen. Data for the cln2 rad14 strain (AID 165);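 note: 0% = growth equal to vehicle treated cultures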; conditions: S. cerevisiae cln2 rad14 strain, active compounds read high
# How it was run: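 Relative to vehicle controls, growth inhibition of compound-treated cln2 rad14 yeast was recorded.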
# [11] = NCI Yeast Anticancer Drug Screen. Data for the bub3 strain (AID 167); conditions: S. cerevisiae bub3 mutant strain, active compounds read high
# How it was run: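 Steps: expose the mutant yeast strain to compound; grow alongside vehicle-treated cultures; measure growth; express inhibition against the vehicle cultures.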
# [12] = NCI Yeast Anticancer Drug Screen. Data for the wt2 strain (AID 169);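 note: 0% = growth of vehicle-treated yeast cultures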; conditions: S. cerevisiae wt2 strain growth inhibition, active compounds read high
# How it was run: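 Values express reduction in yeast growth under compound treatment, referenced to vehicle-treated cells.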
# [13] = NCI Yeast Anticancer Drug Screen. Data for the mlh1 strain (AID 171);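 note: 0% = growth of vehicle-treated control cultures of the same strain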; conditions: S. cerevisiae mlh1 strain growth inhibition, active compounds read high
# How it was run: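 Steps: expose the defined-mutant yeast strain to compound; expose a parallel culture to vehicle; measure growth; express compound effect as inhibition relative to the vehicle culture.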
# [14] = NCI Yeast Anticancer Drug Screen. Data for the sgs1 strain (AID 173);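 note: 0% = growth of vehicle-only control cultures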; conditions: S. cerevisiae sgs1 mutant, active compounds read high
# How it was run: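 Treat defined-mutant yeast with compound; measure growth; calculate inhibition relative to vehicle-treated cells.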
# [15] = NCI Yeast Anticancer Drug Screen. Data for the mlh1 rad18 strain (AID 175); conditions: S. cerevisiae mlh1 rad18 strain growth inhibition, active compounds read high
# How it was run: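 Test agents were incubated with a yeast strain of defined genotype (DNA damage repair defect). Inhibition of growth was derived by comparison with vehicle-exposed cultures.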
# [16] = at 5.0 µM (retest, dose inferred, filed as 0.5)
# [17] = at 50.0 µM (retest, dose inferred, filed as 5.0)
smiles,measurement,setting,value
Cc1cc(OCc2nc(N)nc(N)c2-c2ccc(Cl)c(Cl)c2)ccc1[N+](=O)[O-],growth inhibition,[1]; at 1.2 µM,0%
same,growth inhibition,[1]; at 3.7 µM,1%
same,growth inhibition,[1]; at 11.0 µM,0%
same,growth inhibition,[1]; at 33.0 µM,-1%
same,growth inhibition,[1]; at 100.0 µM,-2%
same,growth inhibition,[2]; at 1.2 µM,1%
same,growth inhibition,[2]; at 3.7 µM,1%
same,growth inhibition,[2]; at 11.0 µM,3%
same,growth inhibition,[2]; at 33.0 µM,3%
same,growth inhibition,[2]; at 100.0 µM,4%
same,growth inhibition,[3]; at 1.2 µM,-1%
same,growth inhibition,[3]; at 3.7 µM,-3%
same,growth inhibition,[3]; at 11.0 µM,-1%
same,growth inhibition,[3]; at 33.0 µM,-1%
same,growth inhibition,[3]; at 100.0 µM,-1%
same,growth inhibition,[4]; at 1.2 µM,2%
same,growth inhibition,[4]; at 3.7 µM,5%
same,growth inhibition,[4]; at 11.0 µM,2%
same,growth inhibition,[4]; at 33.0 µM,1%
same,growth inhibition,[4]; at 100.0 µM,10%
same,growth inhibition,[5]; at 1.2 µM,0%
same,growth inhibition,[5]; at 3.7 µM,6%
same,growth inhibition,[5]; [16],51%
same,growth inhibition,[5]; at 11.0 µM,-3%
same,growth inhibition,[5]; at 33.0 µM,2%
same,growth inhibition,[5]; [17],84% (active)
same,growth inhibition,[5]; at 50.0 µM,98.7% (active)
same,growth inhibition,[5]; at 100.0 µM,2%
same,growth inhibition,[6]; at 1.2 µM,2%
same,growth inhibition,[6]; at 3.7 µM,3%
same,growth inhibition,[6]; [16],48%
same,growth inhibition,[6]; at 11.0 µM,0%
same,growth inhibition,[6]; at 33.0 µM,3%
same,growth inhibition,[6]; [17],87% (active)
same,growth inhibition,[6]; at 50.0 µM,95.8% (active)
same,growth inhibition,[6]; at 100.0 µM,-10%
same,growth inhibition,[7]; at 1.2 µM,-1%
same,growth inhibition,[7]; at 3.7 µM,8%
same,growth inhibition,[7]; at 11.0 µM,3%
same,growth inhibition,[7]; at 33.0 µM,3%
same,growth inhibition,[7]; at 100.0 µM,3%
same,growth inhibition,[8]; [16],54%
same,growth inhibition,[8]; [17],75% (active)
same,growth inhibition,[8]; at 50.0 µM,98.7% (active)
same,growth inhibition,[9]; at 1.2 µM,0%
same,growth inhibition,[9]; at 3.7 µM,2%
same,growth inhibition,[9]; at 11.0 µM,0%
same,growth inhibition,[9]; at 33.0 µM,4%
same,growth inhibition,[9]; at 100.0 µM,6%
same,growth inhibition,[10]; [16],-1%
same,growth inhibition,[10]; [17],30%
same,growth inhibition,[10]; at 50.0 µM,95% (active)
same,growth inhibition,[11]; at 1.2 µM,0%
same,growth inhibition,[11]; at 3.7 µM,-1%
same,growth inhibition,[11]; [16],-9%
same,growth inhibition,[11]; at 11.0 µM,0%
same,growth inhibition,[11]; at 33.0 µM,-2%
same,growth inhibition,[11]; [17],53%
same,growth inhibition,[11]; at 50.0 µM,79.9% (active)
same,growth inhibition,[11]; at 100.0 µM,20%
same,growth inhibition,[12]; at 1.2 µM,2%
same,growth inhibition,[12]; at 3.7 µM,4%
same,growth inhibition,[12]; at 11.0 µM,4%
same,growth inhibition,[12]; at 33.0 µM,4%
same,growth inhibition,[12]; at 100.0 µM,5%
same,growth inhibition,[13]; at 1.2 µM,0%
same,growth inhibition,[13]; at 3.7 µM,0%
same,growth inhibition,[13]; at 11.0 µM,0%
same,growth inhibition,[13]; at 33.0 µM,-1%
same,growth inhibition,[13]; at 100.0 µM,13%
same,growth inhibition,[14]; at 1.2 µM,-1%
same,growth inhibition,[14]; at 3.7 µM,-3%
same,growth inhibition,[14]; at 11.0 µM,-2%
same,growth inhibition,[14]; at 33.0 µM,-1%
same,growth inhibition,[14]; at 100.0 µM,0%
same,growth inhibition,[15]; [16],26%
same,growth inhibition,[15]; [17],85% (active)
same,growth inhibition,[15]; at 50.0 µM,98.5% (active)
